# Compounds with a hit are over-represented: about 3.5% of the library has one in this group of screens.
# MITF primary = blocks human microphthalmia-associated transcription factor. AlphaScreen MITF homodimerization, bead proximity signal. actives 0.91% (n = 650,000). AID 1259374. O75030. inhibition, % at 2.6 µM; in the data active = inhibition above about 50%;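 note: 0% = vehicle wells with protein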
# GPR151 activ = activates the human receptor GPR151; actives 1% (n = 650,000); PathHunter beta-arrestin GPR151 cells, luminescence; activation, % at 11.2 µM; in the data active = activation above about 4.9%;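 note: 0% = median of compound wells and 100% = cells with positive control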
# Target sequence (Q8TDV0 whole entry, looked up): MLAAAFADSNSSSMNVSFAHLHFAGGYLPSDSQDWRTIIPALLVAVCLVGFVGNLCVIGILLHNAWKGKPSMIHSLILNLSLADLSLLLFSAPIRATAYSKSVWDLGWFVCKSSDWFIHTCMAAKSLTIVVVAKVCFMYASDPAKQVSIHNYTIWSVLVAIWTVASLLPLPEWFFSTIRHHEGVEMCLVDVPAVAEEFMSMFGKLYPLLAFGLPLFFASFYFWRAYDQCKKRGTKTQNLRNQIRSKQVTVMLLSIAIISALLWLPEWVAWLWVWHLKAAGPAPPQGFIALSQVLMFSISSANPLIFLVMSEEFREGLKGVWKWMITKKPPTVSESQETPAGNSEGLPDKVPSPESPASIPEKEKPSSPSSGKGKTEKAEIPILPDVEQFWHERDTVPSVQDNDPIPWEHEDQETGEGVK
# FBW7 act = human FBW7 E3 ligase activation, primary screen; Q969H0; AID 1259310; AlphaScreen FBW7–phospho-cyclin E peptide binding, activator screen; actives 0.13% (n = 650,000); normalized activity (activation), % at 26.1 µM; in the data active = normalized activity above about 1.9%;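 note: purified mutant Fbw7 with reduced substrate affinity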
# TEAD-YAP inh = TEAD-YAP interaction inhibition; HEK-TIYL cells, TEAD-Gal4/YAP UAS-luciferase luminescence; inhibition, % at 9.12 µM; actives 1.4% (n = 640,000); in the data active = inhibition above about 32%;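 note: 0% = median of test compound wells and 100% = reference inhibitor wells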
# GPR151 confirm = confirmation of human GPR151 activators; AID 1508609; GPR151 PathHunter beta-arrestin cells, luminescence, 90 min; % of EA-reagent control over plate median; shares compounds with GPR151 activ; activation, % at 11.2 µM; 6,700 tested, under 10 active;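 active = mean percent activation across replicates above the confirmation screen cutoff of 4.91%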
# GPR119 counter = GPR119 activation, counter-screen for GPR151 activators; GPR119 PathHunter beta-arrestin cells, luminescence, 90 min; 0 = compound-well median, 100 = enzyme-acceptor control; actives 0.3% (n = 6,700); activation, % at 11.2 µM; shares compounds with GPR151 activ;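 active = mean percent activation in the counterscreen above 29.09%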;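 note: counterscreen on off-target GPR119 to flag nonselective hits from the GPR151 activator screen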
# * = called active by the depositor; . = no result shown.
SMILES,MITF primary,GPR151 activ,FBW7 act,TEAD-YAP inh,GPR151 confirm,GPR119 counter
CCCCOc1ccc(-c2nnc(-c3ccc(-c4ccccc4)cc3)o2)cc1,4.8,5.5*,-0.1,2.0,0.0,-9.8
COc1ccc(N2C(=O)NC(=O)/C(=C\c3ccc(F)cc3)C2=O)cc1,-4.8,5.5*,-0.1,2.4,0.6,15.9
Nn1c(SCC(=O)N2CCCC2)nnc1-c1ccc(Cl)cc1Cl,-8.9,-0.7,0.1,-4.5,.,.
CC1(C2CCN(Cc3nc(-c4ccccc4)cs3)CC2)NC(=O)NC1=O (configuration not stated),9.3,5.6*,-0.1,-5.9,0.2,-2.3
CCOC(=O)c1[nH]c(C)c(C(=O)NCc2ccc(C)cc2)c1C,-5.2,1.2,0.0,-0.7,.,.
O=C(COc1ccccc1Br)NN=C1CCCCC1,14.3,9.7*,-0.1,-2.0,-1.2,-6.2
CC1CCN(S(=O)(=O)c2cccc(C(=O)Nc3ccccc3C(=O)N3CCCC3)c2)CC1,8.2,-1.2,0.5,-3.9,.,.
O=C(c1cccc(Cl)c1)N1CCN(C2CCN(Cc3ccccc3)CC2)CC1,32.5,0.0,0.9,1.2,.,.
Cc1ccc(/C=N/NC(=O)c2cc(-c3ccccc3)n[nH]2)c(O)c1,-48.0,-0.6,-0.1,9.2,.,.
Clc1cc2c(c3ncccc13)OCN(Cc1ccco1)C2,33.0,-0.8,-0.3,26.9,.,.
CCCCCC(=O)Nc1ccc(S(=O)(=O)Nc2nccc(C)n2)cc1,9.0,5.5*,0.0,5.9,-1.0,-14.2
COc1ccc(-c2cc3nc4c(c(NCC5CCCO5)n3n2)CCC4)cc1OC (configuration not stated),-286.2,-1.0,-0.2,-24.9,.,.
COc1cccc(C2=N/C(=C\c3ccccc3OC)C(=O)N2c2cc(C)cc(C)c2)c1,-7.5,0.4,0.3,-6.6,.,.
COc1ccc(C(=O)Nc2nnc(C(C)(C)C)s2)cc1[N+](=O)[O-],-6.0,7.3*,0.0,-12.7,-1.7,-18.0
CCOC(=O)N/N=C/c1ccc(C(C)(C)C)cc1,-8.1,-0.4,-0.1,-56.2,.,.
OC1CCN(Cc2c(F)cccc2F)CC1,-2.0,5.9*,0.1,2.2,-0.2,2.0
c1ccc(OCCNc2nc(Nc3ccncc3)nc3nc[nH]c23)cc1,-3.5,-0.6,0.0,0.9,.,.
COc1cc(C2CC(=O)NC3=C2C(=O)CC(c2ccc(OC)c(OC)c2)C3)ccc1O (configuration not stated),16.8,-0.6,0.7,9.9,.,.
NS(=O)(=O)c1ccc(CNc2ccc3ncc(-c4cccc5cccnc45)n3n2)cc1,-0.7,0.1,0.0,2.4,.,.
CC(C)C(=O)NC(C)c1nnc2n1CCN(Cc1ccco1)CC2 (configuration not stated),-24.3,11.6*,0.1,-6.8,-0.1,8.7
NC(=O)c1ccc(-c2cc(NCCc3ccc(O)cc3)nc(N)n2)cc1,-7.8,-1.8,0.1,-13.5,.,.
Nc1nc(Nc2ccc(Oc3ccccc3)cc2)cc(-c2csc3ccccc23)n1,5.2,6.7*,0.0,52.0*,0.1,1.6
CCCOc1ccc(C(CC(=O)O)NC(=O)c2cccc(Br)c2)cc1OC (configuration not stated),5.9,-1.2,0.1,-10.0,.,.
CCN(CC)C(=O)/C=C/c1ccc(Cl)cc1,-0.7,-0.4,0.0,-40.5,.,.
CCC(=O)NC(c1cccc([N+](=O)[O-])c1)c1ccc2cccnc2c1O (configuration not stated),17.3,0.7,-1.0,4.2,.,.
SMILES,MITF primary,GPR151 activ,FBW7 act,TEAD-YAP inh,GPR151 confirm,GPR119 counter
Cc1nnc(SCC(=O)N2CCc3ccccc3C2)[nH]c1=O,-13.8,10.4*,-0.1,-10.0,-0.1,7.6
Nc1cc(=O)[nH]c(SCc2cn3ccccc3n2)n1,-4.0,5.4*,-0.1,0.3,0.4,-5.3
O=C(NCC1CCCN(Cc2ccc(CO)o2)C1)c1ccc(-c2ccccc2)cc1 (configuration not stated),9.5,16.5*,-0.1,-6.2,-0.5,-6.6
Cc1[nH]c2ccccc2c1/C=N/Nc1ccccc1[N+](=O)[O-],40.0,6.9*,0.0,-53.8,0.2,8.9
Cc1ccnc(SCC(=O)N2CCc3ccccc32)n1,-5.8,5.4*,-0.1,-40.1,-0.1,9.2
COc1c(/C=N/NC(=O)c2ccccc2O)sc2ccccc12,-11.7,1.0,-0.2,-11.2,.,.
N#Cc1ccc(CSc2nnc(-c3cccc(S(=O)(=O)N4CCCCC4)c3)o2)cc1,0.2,8.7*,-0.1,-3.3,0.9,-7.4
COC(=O)c1ccccc1NC(=O)NCc1cc(C)n(C)n1,-6.9,-0.5,-0.1,1.2,.,.
CC/C=C\C/C=C\C=C\[C@H](O)C/C=C\C/C=C\CCCC(=O)O,15.4,-1.0,.,.,.,.
CCOC(=O)CNS(=O)(=O)Cc1ccccc1,19.9,6.8*,0.6,3.6,0.2,-7.4
CN(C)c1ccc(N=Cc2c(O)n(Cc3ccccc3)c(=O)[nH]c2=O)cc1,-3.9,-0.9,0.1,4.5,.,.
CCOc1ccc(NC(=O)Nc2nnc(CSCc3ccccc3)s2)cc1,4.9,7.0*,0.1,11.6,0.7,12.4
FC(F)(F)c1cc2[nH]c(C3COc4ccccc4O3)nc2cc1-c1ccncc1 (configuration not stated),-4.6,8.0*,0.0,-15.3,0.3,-1.1
Cc1ccc(NC(=O)CN(C)C(=O)COc2ccc(C#N)cc2)cc1,8.3,0.1,0.1,3.8,.,.
CC[C@@H](Cn1ncc2ccccc2c1=O)NC(=O)C1CCCC1,0.7,-0.5,0.3,-9.4,.,.
O=C(Cn1c(=O)oc2ccccc21)NCc1cccc(F)c1,11.2,9.5*,0.0,-2.5,1.0,10.0
COc1ccc(C2(CC(=O)N3CCCC(O)C3)CC(=O)N(CCC(C)C)C2=O)cc1 (configuration not stated),3.1,-0.7,-0.1,5.0,.,.

# Assay outcomes from PubChem BioAssay.
